Results reported in PubChem BioAssay (Tox21).
Inconclusive results are not listed. Activity calls are given as the source filed them. Unless noted, calls follow the shape of the dose curve; as a rule, active = well fitted curve in the direction sought with a large enough effect in the repeat runs; inconclusive = weak or mixed curves; inactive = no such curve, though single readings can be large; an effect the other way counts as inactive or inconclusive.

Key:
[1] = qHTS assay to identify small molecule antagonists of the vitamin D receptor (VDR) signaling pathway - cell viability counter screen (AID 743225); also: nearly all actives have a fitted effect of over 50% in size; also: potency is read from the fitted curve at half-maximal effect
How it was run: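 In this counter screen, VDR-bla HEK 293T cells receive test compound plus 3 nM final calcitriol for 16 h at 37C. Room-temperature steps of 2 h with the beta-lactamase substrate, then 30 min with CellTiter-Glo, precede the luminescence read.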

[2] = qHTS assay to identify small molecule agonists of the NFkB signaling pathway - cell viability counter screen (AID 1159515; calls by dose curve; also: nearly all actives have a fitted effect of over 55% in size; also: potency is read from the fitted curve at half-maximal effect)
How it was run: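 Luminescence from CellTiter-Glo (30 min, room temperature) gives viability, measured in the same wells as the beta-lactamase reporter read. Cells were NFkB-bla ME-180, 2,000 per well, treated 5 hr with compounds.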

[3] = qHTS assay to identify small molecule agonists of the endoplasmic reticulum stress response signaling pathway - cell viability counter screen (AID 1159517; calls by dose curve; also: nearly all actives have a fitted effect of over 50% in size; also: potency is read from the fitted curve at half-maximal effect)
How it was run: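 Cells, HeLa ESRE-bla; density, 1,500/well; dosing, 5 hr at 37 C, 5% CO2; readout, CellTiter-Glo luminescence after 30 min RT.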

[4] = qHTS assay to identify small molecule antagonists of the retinoid-related orphan receptor gamma (ROR-gamma) signaling pathway - cell viability counter screen (AID 1159520); also: nearly all actives have a fitted effect of over 50% in size; also: potency is read from the fitted curve at half-maximal effect
How it was run: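 Cytotoxicity was read from cellular ATP (CellTiter-Glo luminescence) after 16 hr at 37 C with 1 uM doxycycline induction. The inducer was added 2 hr after compound transfer to Tet-on ROR gamma CHO cells.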

[5] = target: Nuclear receptor ROR-gamma (Homo sapiens) (UniProt P51449); assay: qHTS assay to identify small molecule antagonists of the retinoid-related orphan receptor gamma (ROR-gamma) signaling pathway (AID 1159521; also: nearly all actives have a fitted effect of over 50% in size; also: potency is read from the fitted curve at half-maximal effect)
How it was run: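 Screening format: cell-based luciferase reporter in CHO cells with doxycycline-inducible RORγ. Compound pre-exposure lasts 2 h, doxycycline is 1 uM final, induction runs 16 h at 37 C, and ONE-Glo luminescence is read.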

[6] = qHTS assay to identify small molecule agonists of the AP-1 signaling pathway - cell viability counter screen (AID 1159525; calls by dose curve; also: nearly all actives have a fitted effect of over 55% in size; also: potency is read from the fitted curve at half-maximal effect)
How it was run: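 Luminescent ATP readout (Cell Titer Glo, 30 min RT), normalised to DMSO and tetra n-octyl ammonium bromide controls. Cells were ME-180 AP-1-bla in 0.5% dialyzed FBS Opti-MEM, with a 5 h, 37 °C compound exposure.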

[7] = qHTS assay to identify small molecule agonists of the RXR signaling pathway - cell viability counter screen (AID 1159529); also: nearly all actives have a fitted effect of over 50% in size; also: potency is read from the fitted curve at half-maximal effect
How it was run: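 Viability read-out for the RXR-alpha agonist qHTS: luminescent CellTiter-Glo signal after 30 min at RT. HEK 293T bla reporter cells, 2% charcoal-stripped FBS, 16 hr compound incubation; tetraoctyl ammonium bromide as cytotoxic control.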

[8] = qHTS assay to identify small molecule antagonists of the retinoid acid receptor (RAR) signaling pathway - cell viability counter screen (AID 1159551); also: nearly all actives have a fitted effect of over 35% in size; also: potency is read from the fitted curve at half-maximal effect
How it was run: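 Luminescent ATP quantitation (CellTiter-Glo) gave cell viability in C3RL4 cells exposed to test chemicals for 6 h at 37 C alongside 1 uM final retinol.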

[9] = qHTS assay to identify small molecule antagonists of the retinoic acid receptor (RAR) signaling pathway (AID 1159552; also: nearly all actives have a fitted effect of over 50% in size; also: potency is read from the fitted curve at half-maximal effect)
How it was run: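 Using a RARE-driven luciferase construct in C3RL4 cells, retinol at 1 uM final provided the agonist stimulus while compounds were co-applied. After 6 hours at 37 C, luminescence was recorded to flag inhibitors of retinol signaling.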

[10] = qHTS assay to identify small molecule agonists of the retinoic acid receptor (RAR) signaling pathway (AID 1159553); also: potency is read from the fitted curve at half-maximal effect
How it was run: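 Luminescence from a RARE-driven luciferase reporter in C3RL4 cells served as the read-out, measured after 30 min with detection reagent at room temperature. Compounds in DMSO were applied for 6 hr at 37 C following overnight seeding.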

[11] = qHTS assay to identify small molecule antagonists of the estrogen related receptor (ERR) signaling pathway from Tox21 library - cell viability counter screen (AID 1224834); also: nearly all actives have a fitted effect of over 30% in size; also: potency is read from the fitted curve at half-maximal effect
How it was run: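 Fluorescence from CellTiter-Fluor gives the viability read-out, taken 30 min after reagent addition. Before that, ERR cells seeded 6 h earlier were incubated with compounds for 17.5 h at 37 C.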

[12] = qHTS assay to identify small molecule agonists of the AP-1 signaling pathway (AID 1159526; calls by dose curve)
[13] = target: Retinoic acid receptor RXR-alpha (Homo sapiens) (UniProt P19793); assay: qHTS assay to identify small molecule agonists of the RXR signaling pathway (AID 1159527; calls by dose curve; also: nearly all actives have a fitted effect of over 35% in size; also: potency is read from the fitted curve at half-maximal effect)
Sequence of Retinoic acid receptor RXR-alpha (Homo sapiens) (P19793 whole entry, looked up): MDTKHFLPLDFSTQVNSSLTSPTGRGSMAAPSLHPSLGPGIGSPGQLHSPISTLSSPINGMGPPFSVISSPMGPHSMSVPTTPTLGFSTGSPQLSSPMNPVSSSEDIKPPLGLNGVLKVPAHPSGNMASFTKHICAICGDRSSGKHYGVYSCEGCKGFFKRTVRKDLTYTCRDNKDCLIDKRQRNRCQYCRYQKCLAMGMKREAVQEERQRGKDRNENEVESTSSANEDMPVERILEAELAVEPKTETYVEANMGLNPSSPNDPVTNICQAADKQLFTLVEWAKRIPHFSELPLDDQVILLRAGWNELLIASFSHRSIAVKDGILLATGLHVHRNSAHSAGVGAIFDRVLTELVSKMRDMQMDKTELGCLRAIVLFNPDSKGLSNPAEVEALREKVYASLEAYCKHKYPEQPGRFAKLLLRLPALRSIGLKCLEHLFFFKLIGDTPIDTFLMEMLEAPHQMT
How it was run: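 Fluorescence ratio readout (460 vs 530 nm) from GeneBLAzer RXR-alpha HEK 293T cells after 16 hr compound treatment; cells seeded 5 hr beforehand in low-serum, charcoal-stripped medium.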

[14] = qHTS assay to identify small molecule antagonists of the estrogen related receptor (ERR) signaling pathway - cell viability counter screen (AID 1224818); also: potency is read from the fitted curve at half-maximal effect;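 also: viability measured after 17.5 h of compound exposure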
How it was run: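 Multiplexed counter screen to separate cytotoxic compounds from true ERR modulators. ERR cells received DMSO-dissolved compounds after a 6 h pre-incubation, were exposed 17.5 h at 37 C, then assayed with CellTiter-Fluor fluorescence.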

[15] = qHTS assay to identify small molecule agonists of the estrogen related receptor (ERR) signaling pathway (AID 1224820)
How it was run: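 Quantitative HTS of the LOPAC library used NTP ERR reporter cells treated 18 h at 37 C. Signal is luminescence after One-Glo addition and a 30 min room-temperature incubation.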

[16] = qHTS assay to identify small molecule antagonists of the estrogen related receptor signaling pathway with the pleiotropic PPARgamma coactivator (PGC) cell viability counter screen (AID 1224822; also: potency is read from the fitted curve at half-maximal effect)
How it was run: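 Cells: PGC/ERR, 2,000/well, 1536-well format. Pre-incubation 6 h, 37 C/5% CO2. Compound exposure 17.5 h, 37 C. Detection: CellTiter-Fluor, 30 min, fluorescence.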

[17] = qHTS assay to identify small molecule agonists of the estrogen related receptor signaling pathway with the pleiotropic PPARgamma coactivator (PGC) (AID 1224823)
How it was run: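 Cell-based luciferase assay in the NTP-supplied PGC/ERR line, 2,000 cells/well; 18 h compound exposure at 37 C, luminescence after One-Glo.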

[18] = qHTS assay to identify small molecule antagonists of the estrogen related receptor (ERR) signaling pathway (AID 1224819)
How it was run: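 Seed ERR cells 2,000/well; rest 6 h at 37 C/5% CO2; pin compounds in DMSO; incubate 18 h at 37 C; add One-Glo; wait 30 min at room temperature; measure luminescence.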

[19] = system: estrogen-related receptor alpha (ERRalpha) with PGC-1alpha coactivator, human; assay: qHTS assay to identify small molecule antagonists of the estrogen related receptor signaling pathway with the pleiotropic PPARgamma coactivator (PGC) (AID 1224821; calls by dose curve)
How it was run: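 Quantitative HTS for antagonism: PGC/ERR cells received compounds after 6 h attachment and were incubated 18 h at 37 C, with luminescence (One-Glo) as the endpoint.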

Measured: Potency

O=C(NO)C1(NS(=O)(=O)c2ccc(Oc3ccc(F)cc3)cc2)CCOCC1
inactive: [1] | [2] | [3] | [4] | [5] | [6] | [7] | [8] | [9] | [10] | [11]

CNCc1cc(F)ccc1Oc1ccc(Cl)c(Cl)c1
active: [5] 34.4 µM
inactive: [2] | [3] | [4] | [8]

COC(=O)C1=C(C)NC(C)=C(C(=O)OCCc2ccc(N3CCN(C(c4ccccc4)c4ccccc4)CC3)cc2)C1c1cccc([N+](=O)[O-])c1 (stereo not given)
inactive: [1] | [2] | [3] | [4] | [5] | [6] | [7] | [8]

Cc1cc(O)c(C(C)(C)C)cc1Sc1cc(C(C)(C)C)c(O)cc1C
active: [1] 7.75 µM | [2] 17.3 µM | [3] 21.8 µM | [4] 8.62 µM | [5] 2.73 µM | [6] 12.3 µM | [8] 61 µM
inactive: [9]

O=C1C=CC(=O)N1c1ccc(Cc2ccc(N3C(=O)C=CC3=O)cc2)cc1
active: [1] 21.9 µM | [2] 24.5 µM | [3] 34.7 µM | [4] 15.4 µM | [5] 8.63 µM | [6] 24.5 µM | [7] 17.4 µM | [8] 61.1 µM | [9] 13.7 µM

O=c1[nH]cnc2nc[nH]c12
inactive: [1] | [2] | [3] | [4] | [5] | [12] | [13] | [7] | [8] | [9] | [10] | [11]

CC(C)c1ccc2c(c1)CC[C@H]1[C@](C)(CN)CCC[C@]21C
active: [1] 43.6 µM | [2] 19.5 µM | [3] 9.77 µM | [4] 30.6 µM | [5] 30.6 µM | [6] 54.9 µM | [7] 21.9 µM

CCCCCCCCCCCCCC[P+](CCCC)(CCCC)CCCC (tested in a mixture with another compound)
active: [2] 22 µM | [3] 22 µM | [4] 15.4 µM | [5] 4.89 µM | [6] 12.4 µM | [8] 27.5 µM | [11] 24.5 µM
inactive: [1]

CCCCCCCCn1sc(Cl)c(Cl)c1=O
active: [1] 6.92 µM | [2] 9.77 µM | [3] 3.47 µM | [4] 2.73 µM | [5] 4.86 µM | [6] 19.5 µM | [8] 13.7 µM | [9] 27.3 µM

CCOC(=O)O[C@H](C)OC(=O)c1ccc2c(c1)cc(C(=O)NC1CCN(C(C)C)CC1)n2Cc1cc(-c2ccc(Cl)s2)on1
active: [2] 45.8 µM | [3] 45.8 µM | [4] 11.4 µM | [5] 4.54 µM | [7] 6.46 µM | [8] 28.6 µM | [9] 12.8 µM | [11] 28.6 µM

O=c1[nH]sc2ccccc12
active: [2] 49 µM | [3] 54.9 µM | [4] 21.7 µM | [5] 17.2 µM | [6] 34.7 µM | [7] 19.5 µM | [9] 17.2 µM

CCOc1ccc2nc3cc(N)ccc3c(N)c2c1
inactive: [1] | [2] | [3] | [4] | [5] | [6] | [8] | [10]

N=C1N=C(N)c2cc3ccccc3cc21
active: [2] 49 µM | [3] 8.71 µM | [4] 30.6 µM | [5] 30.6 µM | [6] 49 µM | [7] 49 µM | [9] 43.3 µM | [14] 25.3 µM | [16] 20.9 µM | [11] 27.3 µM
inactive: [15] | [17]

[O-][n+]1ccccc1SSc1cccc[n+]1[O-]
active: [2] 0.233 µM | [3] 4.14 µM | [4] 0.103 µM | [5] 0.058 µM | [7] 0.165 µM | [9] 0.092 µM

CN(C)c1ccc(C2(c3ccc(N(C)C)cc3)OC(=O)c3cc(N(C)C)ccc32)cc1
inactive: [1] | [2] | [3] | [4] | [5] | [7] | [8] | [9] | [10] | [11]

CCCCCCCC/C=C/CCCCCCCC1=NCCN1CCO
active: [2] 49 µM | [3] 43.6 µM | [4] 68.6 µM | [5] 61.1 µM | [7] 49 µM | [8] 68.6 µM | [9] 61.1 µM | [11] 54.5 µM

CCC1OCC(COc2ccc(Oc3ccccc3)cc2)O1 (stereo not given)
inactive: [1] | [2] | [3] | [4] | [5] | [6] | [8] | [9] | [11]
active: [10] 3.44 µM

CC1=C(/C=C/C(C)=C/C=C/C(C)=C/C=O)C(C)(C)CCC1
active: [1] 13.7 µM | [2] 38.7 µM | [3] 38.7 µM | [4] 24.2 µM | [5] 30.5 µM | [13] 0.345 µM | [7] 19.4 µM | [10] 0.542 µM | [11] 27.1 µM

CCCC(C)c1ccccc1O (stereo not given)
inactive: [1] | [2] | [3] | [4] | [5] | [13] | [8] | [9] | [10] | [11]

COCCCC/C(=N\OCCN)c1ccc(C(F)(F)F)cc1
inactive: [1] | [2] | [3] | [4] | [5] | [6] | [8] | [10] | [14] | [18] | [15] | [19] | [16] | [17] | [11]
active: [9] 23.7 µM
